a7 integrin act – activates integrin-mediated alleviation for muscular dystrophy; Potency, µM (series often up to 38.3 µM), for inactives: top-dose activation, actives largely listed as activators; alpha7betagal myoblasts, beta-gal FDG fluorescence, 48 h; actives 0.064% (n = 350,000); active means well fitted activation curve with a large enough effect; inconclusive means small, poorly fitted or top-dose-only effect; inactive means no such curve, though single readings can be large or run the other way;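 further: potency means the concentration at half of the fitted maximal effect; 100% = response of the positive control SU9516; nearly all actives have a fitted effect of over 60% in size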
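alpha7betagal+/- myoblasts (passage 13, 250/well) treated 48 h at 37C with compounds at 1:260 dilution of DMSO stock. Lysed, then beta-galactosidase activity read as FDG fluorescence (ex 480/em 540) after 30 min, with pre-read for autofluorescence.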
D3 ag – D3 dopamine receptor (human) agonism | P35462 | D3R DiscoveRx beta-arrestin cells, luminescence, 90 min | max activation, % | actives 0.58% (n = 410,000) | AID 652048; in the data active means max activation above about 30%; further: 0% is about no effect
Target sequence (P35462 whole entry, looked up): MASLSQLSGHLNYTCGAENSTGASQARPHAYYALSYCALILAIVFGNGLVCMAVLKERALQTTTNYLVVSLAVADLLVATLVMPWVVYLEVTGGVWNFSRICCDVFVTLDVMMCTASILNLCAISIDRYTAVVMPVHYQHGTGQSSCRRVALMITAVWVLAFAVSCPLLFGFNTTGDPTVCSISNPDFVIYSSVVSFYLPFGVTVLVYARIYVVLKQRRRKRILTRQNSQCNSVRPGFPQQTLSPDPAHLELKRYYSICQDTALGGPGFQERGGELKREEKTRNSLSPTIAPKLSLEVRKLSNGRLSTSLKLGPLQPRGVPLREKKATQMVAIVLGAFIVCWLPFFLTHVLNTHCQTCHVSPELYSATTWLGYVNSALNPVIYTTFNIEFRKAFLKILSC
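Agonist-mode cell screen: cells plated at 1500/well and incubated overnight at 37 °C, then exposed to library compounds for 90 min at 37 °C. Detection reagent was added for 30–60 min at room temperature, and luminescence was read.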
DRD3 antagonist – D3 dopamine receptor (human) antagonism | D3R cells, DiscoveRx beta-arrestin luminescence, antagonist mode; active compounds read low | max response, negative = inhibition, % | actives 2.5% (n = 360,000) | AID 652054; in the data active means max response below about -50%; inconclusive means no clear call, values can overlap the other calls; further: on the % scale 0 is the no-effect control and ±100 the full control effect
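Cells plated overnight at 1500 cells/well, then exposed to library compounds with dopamine controls for 90 minutes at 37 degrees C. DiscoveRx reagent added for 30–60 minutes at room temperature; luminescence read, quantitative HTS format.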
The depositor's hits bear a star; [ ] = remark or other dose. A selection: hits, their analogues and other compounds. The true share with any hit is near 2.9%.

CS(=O)(=O)c1ccc(C(=O)OCC(=O)NC23CC4CC(CC(C4)C2)C3)cc1[N+](=O)[O-] was read as a7 integrin act -52.0%, D3 ag -10.5 and DRD3 antagonist -58.3*.
Screening COc1ccc(CCNC(=O)CCN2C(=O)COc3ccc(C)cc32)cc1OC returned a7 integrin act 2.0%, D3 ag -3.2 and DRD3 antagonist -65.1*.
Screening CCCNC(=O)C1(C)CCN(Cc2ccc(Oc3ccccc3)cc2)C1 (stereo not given) returned D3 ag -18.9 and DRD3 antagonist inconclusive.
Screening Cc1cc(Cl)cc(Br)c1OCCNCC(C)O (stereo not given) returned a7 integrin act -21.5%, D3 ag -13.5 and DRD3 antagonist -70.8*.
COc1ccc(CC(=O)OC(C)C(=O)Nc2c(C)n(C)n(-c3ccccc3)c2=O)cc1OC (stereo not given) was read as a7 integrin act -14.8%, D3 ag 5.2 and DRD3 antagonist 2.6.
Screening COc1ccccc1/C=C/CN1CCOCC1 returned a7 integrin act 2.1%, D3 ag -23.0 and DRD3 antagonist -25.2.
Cc1ccc(OCCNc2ccc(C(F)(F)F)cc2[N+](=O)[O-])cc1 was read as a7 integrin act inconclusive, D3 ag 4.5 and DRD3 antagonist 1.8.
For COc1ccc(-c2ccc(-c3noc(C(C)C)n3)c(OC)n2)cc1 the results were a7 integrin act 0.0%, D3 ag 9.6 and DRD3 antagonist 51.6.
For Cc1nn(-c2ccccc2)c(C)c1NC(=O)COC(=O)c1ccc(S(=O)(=O)C(F)F)cc1 the results were a7 integrin act 2.5%, D3 ag 13.4 and DRD3 antagonist 2.1.
Screening O=c1c2cccnc2[nH]c(=S)n1CCCN1CCN(c2ccccc2F)CC1 returned a7 integrin act -3.3%, D3 ag 6.8 and DRD3 antagonist -54.6*.
`CCOC(=O)COc1ccc2ccccc2c1/C=C/[N+](=O)[O-]` gave a7 integrin act -1.3%, D3 ag -7.1 and DRD3 antagonist -52.0*.
For CCc1cccc(NC(c2ccccc2)c2nnc(-c3ccccc3F)o2)c1 (stereo not given) the results were D3 ag 6.5.
COC(=O)[C@@]1(Cc2ccccc2)[C@H]2C(=O)N(Cc3ccccc3)C(=O)[C@H]2[C@H]2CN=C(SCc3ccc(Cl)cc3)N21 was read as a7 integrin act -2.3%, D3 ag 9.8 and DRD3 antagonist 23.3.
Screening Cc1nnc(Nc2ccc3c(c2)OCO3)c2ccccc12 returned a7 integrin act -10.8%, D3 ag -8.5 and DRD3 antagonist -63.2*.
C/C(=N\NC(=O)Cc1csc(N2CCOCC2)n1)c1ccccc1 was read as a7 integrin act -2.0%, D3 ag 8.2 and DRD3 antagonist 14.0.
Screening CCCCOC(=O)c1ccc(NC(=O)C(=O)NCc2ccccn2)cc1 returned a7 integrin act 5.4%, D3 ag 3.5 and DRD3 antagonist 8.2.
`COC(=O)[C@]1(Cc2ccccc2)N[C@H](CN(C)C(=O)c2ccc(C)cc2)[C@@H]2C(=O)N(C)C(=O)[C@@H]21` gave a7 integrin act -35.3%, D3 ag 1.4 and DRD3 antagonist 29.8.
For Cc1ccc(C)c(C2C(=O)c3ccccc3C2=O)c1 the results were a7 integrin act -3.8%, D3 ag -3.8 and DRD3 antagonist -18.0.
Screening CCN(CC)CCOC(=O)/C=C/c1ccccc1 returned a7 integrin act 18.6%, D3 ag -17.0 and DRD3 antagonist -63.0*.
COc1ccc(OCCN2CCC(C(=O)NC(c3ccc(C)cc3)c3ccccn3)CC2)cc1 (stereo not given) was read as D3 ag -17.6 and DRD3 antagonist -73.7*.
For O=C1c2ccccc2C(=O)C1c1ccc(O)cc1 the results were a7 integrin act -18.2%, D3 ag 6.5 and DRD3 antagonist 9.8.
Screening COc1cc(NC(=O)CCN2CCN(C/C=C/c3ccccc3)CC2)cc(OC)c1 returned a7 integrin act -5.1%, D3 ag 2.6 and DRD3 antagonist -58.6*.
For Cc1ccc(NC(=O)c2ncn(CC(=O)NCc3nc4ccccc4[nH]3)n2)cc1C the results were a7 integrin act -1.4%, D3 ag -23.9 and DRD3 antagonist 0.6.
`Cc1ccc(NC(=O)CSc2nc3ccccc3n2CC(=O)N2CCC(C)CC2)cc1C` gave D3 ag -5.9.
Screening O=C1CSC(=S)N1c1cccc(F)c1 returned a7 integrin act 5.7%, D3 ag 7.8 and DRD3 antagonist 3.5.
Screening Cc1ccc(-c2cc(C(=O)OCC(=O)NC3CC3)c3ccccc3n2)cc1 returned a7 integrin act -17.5%, D3 ag -0.9 and DRD3 antagonist 6.7.
COc1ccc(C(CNC(=O)C(C)(C)Oc2ccc(Cl)cc2)N2CCCCC2)cc1 (stereo not given) was read as a7 integrin act -36.5%, D3 ag -13.6 and DRD3 antagonist -82.6*.
`COc1ccc(OC)c(-c2csc(NC(=O)Cc3ccccc3OC)n2)c1` gave a7 integrin act -14.6%, D3 ag -23.1 and DRD3 antagonist -62.6*.
For CC(=O)c1cccc(-c2ccnc3c2CC(C(=O)Nc2cccc(NS(C)(=O)=O)c2)O3)c1 (stereo not given) the results were D3 ag 0.5 and DRD3 antagonist 8.4.
CC(C)[C@H](NC(=O)c1ccccc1)C(=O)OCC(=O)N1CCc2ccccc2C1 was read as a7 integrin act -22.3%, D3 ag -1.6 and DRD3 antagonist 5.6.
Screening CCNc1ncnc2c1cnn2C1CCCO1 (stereo not given) returned a7 integrin act 8.0%, D3 ag -2.7 and DRD3 antagonist -0.8.
Screening Cc1sc(-c2ccccn2)nc1OC(=O)c1cccc(Cl)c1Cl returned a7 integrin act 19.2%, D3 ag 0.4 and DRD3 antagonist 0.5.
`O=C(CCN1C(=O)C2CCCCC2C1=O)Nc1cc([N+](=O)[O-])ccc1Cl` (stereo not given) gave a7 integrin act -37.6%, D3 ag -12.4 and DRD3 antagonist -6.4.
For CCOc1ccccc1NC(=O)CN(Cc1ccccc1)S(C)(=O)=O the results were a7 integrin act 10.8%, D3 ag -1.9 and DRD3 antagonist -4.5.
For O=C(Nc1cc(C(F)(F)F)ccc1Cl)c1cccc(N2C(=O)CCC2=O)c1 the results were a7 integrin act -13.6%, D3 ag -5.0 and DRD3 antagonist -2.5.
For O=C1C(Nc2ccccc2)=C(N2CCCCC2)C(=O)c2ccccc21 the results were a7 integrin act 4.7%, D3 ag -2.7 and DRD3 antagonist -60.1*.
For Cc1ccc(S(=O)(=O)N(CC(=O)Nc2cccnc2)c2cccc([N+](=O)[O-])c2)cc1 the results were a7 integrin act -7.8%, D3 ag -50.5 and DRD3 antagonist -24.2.
COc1ccc(NC(=O)c2cnc3n(c2=O)CCS3)cc1OC was read as a7 integrin act 23.7%, D3 ag -0.4 and DRD3 antagonist -21.3.
`CC1CCN(CCCNC(=O)c2cc3sccc3n2C)CC1` gave a7 integrin act -2.7%[7.66 µM], D3 ag -32.0 and DRD3 antagonist -85.8*.
For CCN(c1ccccc1)S(=O)(=O)c1ccc(N2CCN(c3ccc(OC)cc3)CC2)nc1 the results were a7 integrin act 16.1%, D3 ag -1.2 and DRD3 antagonist 3.1.
For Fc1ccc(/C=N/NC(=S)Nc2ccc(Cl)cc2Cl)cc1 the results were a7 integrin act -11.1%, D3 ag -13.9 and DRD3 antagonist 2.9.

Assay outcomes (PubChem)
